Results on 25 compounds are retold here after PubChem BioAssay (NCI).

Several values for one entry are separate records, joined by “and”; a condition that tells them apart may be missing. Equal entries are not always repeated. The panel holds about 83,000 compounds, 20% with a hit somewhere; the sample as a whole holds those more often.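 A percent growth of 40 corresponds to 60% growth inhibition; 0 means no net growth; -100 means all cells died. Active threshold: below 10.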 Unmarked numbers belong to inactive results. Activity calls are given as the source filed them.

Experiment in all cases: NCI-60 one-dose screen, 48 h (100 = growth as untreated, 0 = no growth, -100 = all killed)
Common to all, as to details: 10 µM unless noted

In assay [1] the test system is DU-145 prostate.
In assay [2] the test system is K-562 leukemia.
Assay [3] deals with MALME-3M melanoma.
Assay [4] concerns MDA-MB-231 breast.
The subject of assay [5] is RXF 393 renal.
Assay [6] relates to SF-268 CNS.
Assay [7] deals with SF-295 CNS.
The test system of assay [8] is SF-539 CNS.
In assay [9] the test system is UACC-257 melanoma.
The subject of assay [10] is M14 melanoma.

On to `C[C@@H]1[C@H]2C[C@@H](C[C@H]1NCc1nc3ccccc3n1C1CCCCCC1)C2(C)C`, for which the growth was 88.3% in assay [1]; 24.1% in assay [2]; 51.4% in assay [3]; 77.8% in assay [4]; 19% in [5]; 75.6% in assay [6]. Besides, the growth in assay [7] is 57.6%; in assay [8] it was 77.1%; in assay [9] it was 64.7%; in assay [10], 61%.

As to `COc1ccc2[nH]c(O)c(N=NC(=O)c3ccc4nc(-c5ccc(Cl)cc5)[nH]c4c3)c2c1`, the growth is 65.6% in assay [1]; 41.8% in assay [2]; 33.4% in [3]; 23.9% in [4]; 43.4% in [5]; 27.3% in assay [6]. For the same compound, the growth in assay [7] was 103%; in assay [8], 67.6%; in assay [9], 100%; in assay [10], 59.4%.

With `COc1cccc(/C=C/c2nc3ccccc3c(=O)n2CC(=O)Nc2ccccc2)c1`, the growth was 87.8% in assay [1]; 93% in assay [2]; 56.1% in [3]; -29% (active) in assay [4]; 0.184% (active) in assay [5]; 69.5% in assay [6]. For the same compound, the growth in [7] is 48.8%; in assay [8], 11.8%; in [9] it was 67.8%; in [10], 47.8%.

Regarding `CN(C(=O)CN1C(=O)/C(=C/c2ccco2)SC1=S)C1CCS(=O)(=O)C1` (stereo not given), the growth in [1] was 103%; in assay [2], 85.1%; in assay [3], 97.1%; in [4], 108%; in assay [5], 108%; in [6], 93.9%. The growth in [7] is 104%; in assay [8], 104%; in assay [9] it was 96.4%; in assay [10], 94.6%.

For `COc1sc(/C=N/NC(=O)c2[nH]c3ccc(Br)cc3c2-c2ccccc2)cc1Cl`, the growth was -63.2% (active) in [1]; 9.98% (active) in assay [2]; 18.1% in [3]; -68% (active) in assay [4]; -25.7% (active) in assay [5]; -17.2% (active) in [6]. The growth in [7] is -40.6% (active); in assay [8] it was -85.3% (active); in assay [9], 29%; in [10] it was -3.6% (active).

Turning to `CCOc1ccccc1[C@H]1C(C(=O)c2ccc(Cl)cc2)C2(N[C@@H]1c1ccccc1)C(=O)Nc1ccc(Br)cc12` (stereo not given in full), the growth in [1] is 23%; in assay [2] it was -13% (active); in assay [3], -15% (active); in [4], -68.7% (active); in assay [5] it was -88.4% (active); in assay [6], 14.2%. For the same compound, the growth was -42.6% (active) in assay [7], -70.2% (active) in assay [8], 44% in assay [9] and -38% (active) in assay [10].

For the compound `CC(=O)Nc1cccc(-n2c(COc3ccc(Br)cc3)nc3ccccc32)c1`, the growth in [1] is 106% and 89.7%; in assay [2], 91.4% and 106%; in [3], 96.3% and 98.8%; in assay [4], 80% and 102%; in assay [5] it was 82.4% and 106%; in assay [6] it was 91% and 103%. Moreover, the growth in [7] is 89.6% and 103%; in [8] it was 87.4% and 106%; in [9], 130% and 107%; in assay [10], 109% and 108%.

For the compound `CCCCCCCCc1cccc(CC(=O)Nc2ccc(C)cc2C(=O)O)c1`, the growth in [1] is 59.4% [25 µM]; in [2], 28.9% [25 µM]; in [3], 67.7% [25 µM]; in assay [4], 66.5% [25 µM]; in assay [5], 104% [25 µM]; in [6], 61.9% [25 µM]. The growth in [7] is 35.2% [25 µM]; in assay [8] it was 37.1% [25 µM]; in assay [9], 71.2% [25 µM]; in assay [10] it was 62.9% [25 µM].

Turning to `COc1ccc(-c2cc(-c3cc(C(C)C)c(O)cc3C)nn2-c2ccc(S(N)(=O)=O)cc2)cc1`, the growth was 16.2% in assay [1]; 13.6% in assay [2]; 60.1% in assay [3]; 27.9% in [4]; 26.7% in assay [5]; 47.2% in [6]. Also, the growth in [7] was 19.8%; in [8], -28% (active); in assay [9], 60.5%; in assay [10], 42.8%.

Consider `O=C(N/N=C/c1occc1Br)c1[nH]c2ccc(Br)cc2c1-c1ccccc1`, for which the growth in assay [1] is -78.4% (active); in [2], 6.6% (active); in [3], -94.9% (active); in [4], -83.1% (active); in assay [5], -88.2% (active); in assay [6] it was -65.9% (active). The growth in assay [7] was -91.2% (active); in assay [8], -100% (active); in assay [9], -68.2% (active); in [10], -84.5% (active).

For the compound `CCC1(OC(=O)c2ccccc2SSCCOC(=O)CCCCC2SCC3NC(=O)NC32)C(=O)OCc2c1cc1n(c2=O)Cc2cc3ccccc3nc2-1` (stereo not given), the growth was 35.3% in assay [1]; 52.8% in assay [2]; 55.8% in assay [3]; 82.5% in assay [4]; 82% in assay [5]; 38.5% in assay [6]. Also, the growth in [7] was 5.6% (active); in [8] it was 29.4%; in [9] it was 12.8%; in [10], 40.1%.

As to `N#Cc1ccc(C(=O)NNC(=O)CSc2nc3sc4c(c3c(=O)n2-c2ccc(Cl)cc2)CCCC4)cc1`, the growth in assay [1] was 70.4%; in assay [2], 63.4%; in [3] it was 39.5%; in assay [4], 3.65% (active); in [5], 47.5%; in assay [6], 92.7%. Besides, the growth in assay [7] is 62.7%; in [8], -43.9% (active); in [9], 91.4%; in [10], 44.7%.

`NNc1ncnc2sc3c(c12)CCN(Cc1ccccc1)C3`: the growth in [1] is 61.7%; in [2] it was 19%; in assay [3] it was 70.4%; in [4] it was 40.8%; in [5], 69.3%; in [6], 43.8%. Moreover, the growth was 45.2% in assay [7], 52.8% in assay [8], 47% in [9] and 62.9% in assay [10].

`Cn1cc(-c2cc(N)n3nc(-c4c[nH]c5ccccc45)cc3n2)c2cc(Br)ccc21`: the growth in assay [1] was -70% (active); in [2], 7.7% (active); in [3], -76.9% (active); in [4], -89.3% (active); in [5] it was -80.6% (active); in assay [6] it was -39.8% (active). The growth in assay [7] is -93.6% (active); in [8], -93.7% (active); in assay [9] it was -79.8% (active); in assay [10], -65.7% (active).

`CN(C)c1ccc(/C=C/c2n(Cc3ccc4ccccc4c3)c3ccccc3[n+]2Cc2ccc3ccccc3c2)cc1`: the growth in assay [1] is -43.3% (active); in assay [2], 2.08% (active); in assay [3], -68% (active); in assay [4] it was -80.3% (active); in assay [5], -74.4% (active); in assay [6], -59.1% (active). In addition, the growth in [7] is -98.9% (active); in assay [8], -95.3% (active); in [9], -74.3% (active); in assay [10], -69.2% (active).

With `Nc1nn2c(-c3cc4cc(Br)ccc4oc3=O)ccnc2c1N=Nc1ccc(Br)cc1`, the growth in assay [1] was 36.8%; in assay [2] it was 32.4%; in [3], 52.1%; in assay [4], -43.8% (active); in assay [5], -31.4% (active); in assay [6], 26.9%. In addition, the growth in [7] was -37% (active); in [8], -71.4% (active); in [9], 87.8%; in assay [10] it was 42.4%.

As for `Cc1cc(=O)oc2cc(OCC(O)CNN3C(=O)c4cccc5c(N6CCN(C)CC6)ccc(c45)C3=O)ccc12` (stereo not given), the growth is 96.6% in assay [1]; 80.4% in assay [2]; 14.5% in [3]; 89.3% in assay [4]; 82.3% in [5]; 91.4% in assay [6]. Also, the growth in assay [7] is 108%; in assay [8], 81.2%; in assay [9] it was 72.9%; in assay [10], 89.7%.

As for `Cc1nc(Nc2ccccn2)sc1C1=NNC(c2ccccc2F)C1` (stereo not given), the growth in [1] was 67.4%; in assay [2] it was 15.1%; in assay [3], 63.8%; in assay [4], 47.5%; in [5] it was 87.5%; in assay [6] it was 78.2%. The growth in assay [7] is 39.6%; in [8], 32.4%; in [9] it was 83.2%; in [10], 52.6%.

As for `CCCCCCCCc1ccc(C(=O)Nc2cccc(O)c2)cc1`, the growth was 80.1% in assay [1]; 22.6% in assay [2]; 77.1% in [3]; 78.9% in assay [4]; 86.6% in assay [5]; 93.1% in assay [6]. Besides, the growth in assay [7] was 75%; in [8], 79.7%; in [9], 79.3%; in assay [10], 76.4%.

For the compound `N#CCc1nnc(NC(=O)c2ccc(-n3c(=O)[nH]c4ccccc4c3=O)cc2)s1`, the growth in assay [1] was 128%; in [2] it was 101%; in assay [3], 95.3%; in assay [4], 95.5%; in assay [5], 112%; in assay [6], 115%. For the same compound, the growth in assay [7] is 93.6%; in assay [8], 97.9%; in [9], 104%; in assay [10] it was 108%.

As for `Cc1nc2sccn2c1-c1nnc(SCC(C)C)o1`, the growth in [1] was 99.1%; in [2], 52.7%; in assay [3], 97.8%; in assay [4] it was 87.1%; in assay [5], 104%; in assay [6] it was 88.5%. Besides, the growth in assay [7] was 86.1%; in assay [8], 93.3%; in [9], 98.7%; in [10] it was 99.9%.

With `COc1ccccc1Nc1nnc(-c2c[nH]c3ccccc23)o1`, the growth in assay [1] was 12.6%; in assay [2], 7.09% (active); in assay [3] it was 44.1%; in [4], 3.73% (active); in assay [5], -48.2% (active); in assay [6], 47.7%. Moreover, the growth in assay [7] was -28.8% (active); in assay [8] it was -40.3% (active); in [9], 44.7%; in [10], 20.5%.

In the case of `Cc1nn(-c2ccccc2)c2nc(C)n(CC(=O)N/N=C/c3ccccc3O)c(=O)c12`, the growth was 48.9% in assay [1]; 18.4% in assay [2]; 47.4% in assay [3]; 34.2% in [4]; 25.9% in assay [5]; 47.6% in [6]. The growth in assay [7] is 23.6%; in assay [8] it was 21.8%; in [9] it was 2.59% (active); in assay [10], 2.09% (active).

Consider `Cn1cc(-c2cc(N)n3nc(-c4c[nH]c5ccc(F)cc45)cc3n2)c2cccnc21`, for which the growth in [1] is -75.7% (active); in [2] it was -32% (active); in assay [3], -93% (active); in assay [4], -85.9% (active); in assay [5], -81.2% (active); in assay [6], -27% (active). Also, the growth in assay [7] was -93.9% (active); in assay [8] it was -96.3% (active); in assay [9] it was -87.3% (active); in assay [10], -89.5% (active).

For `O=C(Nc1ccc(-c2ccc3c(c2)NC(=O)/C3=C\c2ccc[nH]2)cc1)Nc1cccc(Cl)c1`, the growth was 24.6% in [1]; 7.56% (active) in [2]; 7.96% (active) in [3]; -23.1% (active) in [4]; -53.6% (active) in [5]; 32% in assay [6]. Besides, the growth in assay [7] is -31% (active); in assay [8], -79.8% (active); in [9], 22.3%; in [10], 9.34% (active).
